# Results published in PubChem BioAssay AID463173 (ICCB-Longwood Screening Facility, Harvard Medical School, 2010).
# Screen size: about 52,000 compounds; about 1,700 (3.3%) were called active. The entries come from a sample that favours actives as a whole. A number with no mark means an inactive call. No stated cut-off is given here; in the data, active means survival mostly below about 52% (no sharp cut-off); inactive means mostly above about 56%.
# System: Wild type
# Experiment: growth inhibition of S. aureus wild type versus tarO mutant, primary screen, teichoic acid synthesis inhibitors, RN4220, OD600 (AID 463173)
# Details: S. aureus RN4220 wild type/DeltatarO growth, OD600, 18 h, hits give low values, screened at 18.75 µg/mL (by protocol)
row,Compound,survival
1,Cc1cccc(OCC(=O)N2CCC(c3nc4ccccc4o3)CC2)c1C,72%
2,CCCc1ccc(OCc2ccc(C(=O)Nc3ccccc3C(=O)OC)o2)cc1,3% (active)
3,Cc1ccc(NC(=O)c2cc(S(=O)(=O)N3CCCCC3)c[nH]2)cc1N(C)C,87%
4,Cc1ccccc1Nc1c(-c2ccncc2)nc2ccc(Cl)cn12,128%
5,Cc1cc([N+](=O)[O-])ccc1NC(c1nnc(-c2ccccc2)o1)c1ccccc1F (stereo not given),99%
6,CCOc1ccc(-c2nc3c(c(SCC(=O)N4CCCCC4)n2)Cc2cccc(OC)c2O3)cc1,75%
7,O=C(c1cnc2cc(-c3ccccc3)nn2c1)c1cc([N+](=O)[O-])ccc1O,19% (active)
8,COc1cc(C(=O)Nc2ccc(OCc3cc(=O)n4cccc(C)c4n3)cc2)cc(OC)c1OC,133%
9,COc1ccc(C2=C(C)C(=O)N(Cc3ccc(C(=O)NCc4ccc(C)cc4)cc3)S2(=O)=O)cc1,89%
10,CCCN(C(=O)Cn1c(=O)oc2cc(Cl)ccc21)c1ccc(C(C)C)cc1,8% (active)
11,CCOc1ccccc1NC(=O)CSc1c(C)cnc2c1c(=O)n(C)c(=O)n2C,67%
12,COc1ccc(C)cc1NC(=O)Cn1c(=O)oc2cc(S(=O)(=O)N3CCCCC3)ccc21,94%
13,CCOC(=O)c1cc(S(=O)(=O)N2CCN(c3cccc(C)c3C)CC2)[nH]n1,72%
14,COc1cccc(C(=O)Nc2cccc(OCc3cc(=O)n4cccc(C)c4n3)c2)c1,134%
15,Cc1ccccc1CSc1cn(CCNC(=O)c2cccs2)c2ccccc12,79%
16,CC(C)c1ccc2oc(-c3cc(NC(=O)c4cccs4)ccc3Cl)nc2c1,7% (active)
17,Cc1ccc(C)c(Cn2c(=O)n(Cc3ccc4c(c3)OCO4)c(=O)c3oc4ccccc4c32)c1,89%
18,Cc1cc2ccccc2n1-c1ccc(C(=O)N2CCC(C(=O)NCc3ccc(Cl)cc3)CC2)s1,63%
19,CCCCn1c(SCC(=O)NCCCOC)nc2c(sc3ccccc32)c1=O,133%
20,COc1ccccc1CNC(=O)CSC1=Nc2ccccc2N=C(c2ccc(F)cc2)C1,73%
21,COC(=O)c1cc2occc2n1Cc1nc(-c2ccc(C)cc2)oc1C,48%
22,COc1cc2c(-c3ccccc3Cl)nc3c(c(C)nn3-c3ccccc3)c2cc1OC,73%
23,Cc1nn(-c2ccccc2)c(-n2cccc2)c1C(=O)NCCc1ccc(Cl)cc1,2% (active)
24,CCC(=O)Oc1c(Sc2ccc(Cl)cc2)c(C)nn1C(C)(C)C,60%

row,Compound,survival
1,COc1ccc(NC(=O)c2cc3c(=O)n(Cc4cccnc4)ccc3nc2C)cc1Cl,124%
2,COC(=O)c1ccc(-n2nnc(-c3nsc(NC(=O)c4ccc(Cl)cc4)n3)c2C)cc1,79%
3,Cc1ccc(CN2COc3c(Cl)cc4c(-c5ccccc5)cc(=O)oc4c3C2)cc1,87%
4,Cc1ccc(NC(=O)N(Cc2cn(C)c3ccccc23)C2CCCCC2)cc1C,-1% (active)
5,COCc1nc2ccccc2n1CCOc1cccc(C)c1,53%
6,O=C(Cn1nnc(-c2ccccc2)n1)N1CCCCC1,109%
7,Cc1ccc(NC(=O)c2oc3ccccc3c2NC(=O)C2CCCCC2)cc1,4% (active)
8,CC1=C(C(=O)Nc2ccccc2)C(c2ccncc2)n2nc(SCc3ccccc3F)nc2N1 (stereo not given),106%
9,COc1ccccc1CNC(=O)CCNS(=O)(=O)c1ccc2c(c1)oc(=O)n2C,83%
10,CCCOc1ccc(CNC(=O)C2CCN(c3nc4ccccc4nc3C(F)(F)F)CC2)cc1,59%
11,Cc1cccc(NC(=O)c2cc3c(C)nn(-c4ccccc4)c3s2)c1,-2% (active)
12,COc1ccc(C2C=C(c3ccc(Br)cc3)Nc3nnnn32)c(OC)c1 (stereo not given),66%
13,COc1ccc(C(C)C)cc1S(=O)(=O)N1CC(C)OC(C)C1 (stereo not given),109%
14,COc1ccc(-c2cccc(NS(=O)(=O)c3ccc(C)s3)c2)nn1,91%
15,Cc1ccc(CN2C(=O)c3ccccc3CC2(C)C(=O)NC2CCCCC2)cc1 (stereo not given),84%
16,CC1CCN(c2ccc(-c3cccc(NS(=O)(=O)c4ccc(Cl)s4)c3)nn2)CC1,71%
17,COc1cccc(OCC(=O)NC2CC(=O)N(c3cccc(OC)c3)C2)c1 (stereo not given),124%
18,Cc1ccc(C)c(N2CCN(C(=O)C3CCCN(Cc4nc(-c5cccc(Cl)c5)oc4C)C3)CC2)c1 (stereo not given),81%
19,O=C(c1ccc2c(c1)N(Cc1ccccc1F)C(=O)c1ccccc1S2=O)N1CCCCC1 (stereo not given),89%
20,Cc1cccc(CNC(=O)Cn2ccc3cc(S(=O)(=O)N4CCCC4)ccc32)c1,69%
21,CCCCN(C)C(=O)c1ccc2c(=O)n3nc(Nc4cc(C)ccc4C)sc3nc2c1,140%
22,Cc1ccccc1Cn1c(C)c(CNCCCc2ccccc2)c(C(=O)O)c1C,98%
23,Cc1cc(C)nc(SC2=CS(=O)(=O)c3ccccc32)n1,99%
24,CCOc1ccc(C(=O)NCCc2sc(-c3ccc(OC)c(OC)c3)nc2C)cc1,129%

row,Compound,survival
1,CCOc1ccccc1NC(=O)CSc1nc(-c2cccs2)cc(C(F)(F)F)n1,83%
2,CCCCc1c(C)nc2c(-c3ccc(Cl)cc3)c(C)[nH]n2c1=O,-13% (active)
3,CC(C)CCSc1nnc2n(-c3ccccc3)c(=O)c3c4c(sc3n12)CC(C)CC4 (stereo not given),76%
4,Cc1c(C(=O)Nc2cccc(C(F)(F)F)c2)sc2nc[nH]c(=O)c12,73%
5,C=CCc1c(C)nc(SC)[nH]c1=O,114%
6,O=C(CSc1nccn1Cc1ccccc1)Nc1ccc2c(c1)OCO2,138%
7,COc1ccc(C(=O)Nc2ccc3nc(N4CCC(C)CC4)cc(C)c3c2)cc1,86%
8,N#CSc1cnc(NC2CCCCC2)s1,2% (active)
9,Cc1nnc(SCCCN2C(=O)c3ccccc3C2=O)o1,105%
10,CC(C)COc1ccc(C(=O)Nc2cc3nn(-c4ccccc4)nc3cc2Cl)cc1,57%
11,CCOC(=O)c1c(C)oc2nc(C)nc(Nc3cc(C)ccc3OC)c12,85%
12,Cc1ccccc1-c1noc(CSc2nc(-c3ccc(F)cc3)cc(=O)[nH]2)n1,10% (active)
13,CCOc1ccc(NC(=O)N2CCC(CN3CCC(C)CC3)CC2)cc1,127%
14,CCc1ccc(Sc2cc(C(=O)NCCCN3CCC(C)CC3)c3ccccc3n2)cc1,68%
15,Cc1ccc(-c2nc3cc(Cl)ccc3o2)cc1NC(=O)c1cc2ccccc2o1,72%
16,Cc1ccc2nsnc2c1S(=O)(=O)NC(C)(C)C,96%
17,Cc1ccc(-n2ncc(C(=O)NCc3ccc4c(c3)OCO4)c2C2CCN(C(=O)OC(C)(C)C)CC2)cc1C,82%
18,Cc1ccc(O)c(CNc2cccc3cccnc23)c1,107%
19,Cc1nn(-c2ccccc2)c2sc(C(=O)Nc3cccc(O)c3)cc12,43%
20,COc1ccc(C(=O)Nc2ccccc2C(=O)OCc2cc(=O)n3nc(C4CC4)sc3n2)cc1,67%
21,CCOC(=O)c1cnc2c(OC)cccc2c1N1CCN(c2ccccc2F)CC1,-14% (active)
22,O=S1(=O)C=C(Sc2nc3ccccc3s2)c2ccccc21,0% (active)
23,COc1cc(CN(CC2CCCO2)C(=O)c2ccc(F)cc2)cc(OC)c1OC (stereo not given),86%
24,COc1cc(CNCCSc2nnnn2C)ccc1OCc1ccc(Cl)cc1Cl,0% (active)

row,Compound,survival
1,COc1ccccc1C(=O)Nc1c(C(=O)Nc2ccccc2F)oc2ccccc12,2% (active)
2,Cc1ccc(-c2cc3c(n2-c2ccc(C)cc2)CC(C)(C)CC3=O)cc1,69%
3,COc1ccc(C)cc1NC(c1nnc(-c2ccccc2)o1)c1ccc(F)cc1Cl (stereo not given),3% (active)
4,CCOc1ccccc1NC(=O)C(NS(=O)(=O)c1ccc2c(c1)CCC(=O)N2)c1ccccc1 (stereo not given),76%
5,CC(=O)C1=C(c2ccc(Cl)c(Cl)c2)N(C(C)=O)n2c(nnc2-c2ccccc2)S1,83%
6,COc1ccc(Cl)cc1NC(=O)CN1C(=O)C(C)(C)c2cc(S(=O)(=O)N3CCCCC3)ccc21,81%
7,COc1ccc(-c2cc(C)no2)cc1S(=O)(=O)N1CCc2ccccc21,76%
8,Cc1ccc(CN(C(=O)COc2cc(C)c(Cl)c(C)c2)c2ccccn2)o1,78%
9,O=C(Cn1ccc2cc(S(=O)(=O)N3CCCCC3)ccc21)NCCc1ccccc1Cl,-6% (active)
10,COC(=O)c1ccc(NC(=O)C(=O)NCCc2csc3nc(-c4ccccc4F)nn23)cc1,60%
11,CCOc1ccccc1-c1nc(=S)[nH][nH]1,110%
12,CCOc1ccccc1NC(=O)N(Cc1ccc(C)o1)C1CCN(C(C)=O)CC1,75%
13,CCOC(=O)c1c(NC(=O)c2ccc(C)c(C)c2)sc2c1CCCCC2,0% (active)
14,CCc1c(C)nc2nncn2c1NCc1ccccc1,86%
15,CCSc1nsc(NC(=O)Nc2cccc(F)c2)n1,0% (active)
16,O=c1c2ccccc2n(Cc2cccc(Cl)c2)c(=O)n1Cc1ccccc1,96%
17,CCOc1ccc(-c2cc3nc(C4CCN(C(=O)OC(C)(C)C)CC4)c(C(=O)Nc4c(C)cccc4C)cn3n2)cc1,86%
18,Clc1ccc(-c2nnn3c2nc(N2CCCCC2)c2ccccc23)cc1,45%
19,CN(C(=O)CSc1nc2ccccc2n1Cc1cccc(C(F)(F)F)c1)c1ccccc1,87%
20,CC(C)c1ccc(C2N=C(N)Nc3nc4ccccc4n32)cc1 (stereo not given),93%
21,Cc1ccc(S(=O)(=O)Nc2cccc(-c3ccc(N4CCCCC4)nn3)c2)s1,64%
22,O=C(Nc1ccc(N2CCOCC2)c(C(=O)O)c1)c1ccc(Br)cc1,0% (active)
23,CCOc1ccc(C(=O)Nc2nnc(SCc3cc(=O)n4ccccc4n3)s2)cc1,69%
